# Assay results from PubChem BioAssay (NCATS).
# Where “and” joins values, the source holds several entries; their conditions need not be identical. Equal values may be shown once. Results filed as inconclusive are left out. A call without a number means that no potency is given here. Values without a mark were called inactive. Calls of active or inactive are those of the source. Calls come from the whole dose curve; as a rule, active = well fitted curve in the direction sought with a large enough effect; inconclusive = small, poorly fitted or top-dose-only effect, or another doubt; inactive = no such curve, though single readings can be large; an effect the other way counts as inactive or inconclusive.
# Experiments:
# [1] = target: Cellular tumor antigen p53 (Homo sapiens) (UniProt P04637); assay: Primary qHTS for small molecule compounds that upregulate eGFP-tagged delta133p53alpha (in N-terminal) cells. (AID 2060322); settings: NCI-H358 eGFP-delta133p53alpha fluorescence, 24 h; activation: stronger effect = higher value; note: nearly all actives have a fitted effect of over 75% in size; note: potency is the fitted concentration of half-maximal effect;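 for activation: cells pre-induced with doxycycline then dosed without doxycycline; series mostly up to about 56 µM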
# Sequence of Cellular tumor antigen p53 (Homo sapiens) (P04637 whole entry, looked up): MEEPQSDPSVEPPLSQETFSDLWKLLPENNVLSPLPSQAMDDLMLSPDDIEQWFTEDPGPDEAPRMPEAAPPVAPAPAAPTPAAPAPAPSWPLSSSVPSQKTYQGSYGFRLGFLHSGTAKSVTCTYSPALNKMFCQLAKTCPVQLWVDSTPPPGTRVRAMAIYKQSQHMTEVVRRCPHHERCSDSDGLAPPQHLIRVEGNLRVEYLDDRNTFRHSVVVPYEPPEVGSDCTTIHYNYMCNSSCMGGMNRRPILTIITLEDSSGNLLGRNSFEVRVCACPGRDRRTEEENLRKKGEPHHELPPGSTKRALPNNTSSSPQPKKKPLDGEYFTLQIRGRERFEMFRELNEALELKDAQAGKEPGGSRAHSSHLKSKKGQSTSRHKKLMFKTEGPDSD
# Procedure, shortened: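 NCI-H358 cells pre-induced 24 h with 10 ng/ml doxycycline for eGFP-delta133p53alpha, plated dox-free and exposed 24 h at 37C to titrated compounds. Fixed, Hoechst-stained; gated GFP peak intensity by laser scanning cytometry, normalized to DMSO (0%) and 57.5 uM 5-azacytidine (100%).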
# [2] = target: Aldehyde dehydrogenase, mitochondrial (Homo sapiens) (UniProt P05091); assay: qHTS for Inhibitors of the Aldehyde Dehydrogenase Family (ALDH2) Primary screen (AID 2061308); note: nearly all actives have a fitted effect of over 55% in size; note: potency is the fitted concentration of half-maximal effect
# [3] = target: Retinaldehyde dehydrogenase 3 (Homo sapiens) (UniProt P47895); assay: qHTS for Inhibitors of the Aldehyde Dehydrogenase Family (ALDH1A3) Validation screen (AID 2061312); note: nearly all actives have a fitted effect of over 45% in size
# [4] = target: Retinaldehyde dehydrogenase 3 (Homo sapiens) (UniProt P47895); assay: qHTS for Inhibitors of the Aldehyde Dehydrogenase Family (ALDH1A3) Primary screen (AID 2061315)
# [5] = BET inhibitor-based combinations targeting novel dependencies in MECOM-rearranged (r) AML: OCI-AML3 cell line (AID 2202232); settings: Potency: OCI-AML3 viability; note: nearly all actives have a fitted effect of over 35% in size; note: potency is the fitted concentration of half-maximal effect
# Procedure, shortened: (§1)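 Each compound was tested at eleven concentrations on cells seeded at 500/well. After two days' incubation, ATP-based luminescence reported viability; responses relative to DMSO and blank wells yielded AUC and cell-line-centred Z-AUC.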
# [6] = BET inhibitor-based combinations targeting novel dependencies in MECOM-rearranged (r) AML: MV-4-11 cell line (AID 2202233); note: nearly all actives have a fitted effect of over 45% in size; note: potency is the fitted concentration of half-maximal effect
# Procedure, shortened: (§2)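 First, 500 cells per well were seeded; next, drugs were pinned as 11-point doses; then plates sat 48 hr in the incubator; finally CellTiter-Glo was added and luminescence read, with AUC and Z-AUC computed.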
# [7] = BET inhibitor-based combinations targeting novel dependencies in MECOM-rearranged (r) AML: AML-194 cell line (AID 2202237; note: nearly all actives have a fitted effect of over 40% in size; note: potency is the fitted concentration of half-maximal effect)
# Procedure, shortened: as §1
# [8] = BET inhibitor-based combinations targeting novel dependencies in MECOM-rearranged (r) AML: SET-2 cell line (AID 2202231); settings: SET-2 AML cells viability, CellTiter-Glo luminescence, 48 h; viability: stronger effect = lower value, concentration not given here; note: nearly all actives have a fitted effect of over 35% in size; note: potency is the fitted concentration of half-maximal effect
# Procedure, shortened: as §1
# [9] = BET inhibitor-based combinations targeting novel dependencies in MECOM-rearranged (r) AML: HNT-34 cell line (AID 2202234); note: nearly all actives have a fitted effect of over 35% in size; note: potency is the fitted concentration of half-maximal effect
# Procedure, shortened: as §2
# [10] = BET inhibitor-based combinations targeting novel dependencies in MECOM-rearranged (r) AML: AML-191 cell line (AID 2202236; note: nearly all actives have a fitted effect of over 35% in size; note: potency is the fitted concentration of half-maximal effect)
# Procedure, shortened: as §1
# [11] = BET inhibitor-based combinations targeting novel dependencies in MECOM-rearranged (r) AML: UCSD-AML1 cell line (AID 2202235); note: nearly all actives have a fitted effect of over 40% in size; note: potency is the fitted concentration of half-maximal effect
# Procedure, shortened: as §2
# [12] = target: Retinal dehydrogenase 2 (Homo sapiens) (UniProt O94788); assay: qHTS for Inhibitors of the Aldehyde Dehydrogenase Family (ALDH1A2) Confirmation screens (AID 2061314); note: nearly all actives have a fitted effect of over 65% in size; note: potency is the fitted concentration of half-maximal effect
# [13] = target: Aldehyde dehydrogenase 1A1 (Homo sapiens) (UniProt P00352); assay: qHTS for Inhibitors of the Aldehyde Dehydrogenase Family (ALDH1A1) Confirmatory screens (AID 2061316); note: potency is the fitted concentration of half-maximal effect; nearly all actives have a fitted effect of over 65% in size
smiles,measurement,setting,value
C[C@@]1(C(=O)Nc2ccc(F)nc2)CCCN1c1nc(Nc2cc(C3CC3)[nH]n2)c2cccn2n1,activation,[1],19.3%
same,Potency,[2],inactive
same,Potency,[3],inactive
same,Potency,[4],inactive
same,Potency,[5],0.0742 µM (active)
same,Potency,[6],2.95 µM (active)
same,Potency,[7],1.48 µM (active)
C=C1[C@H](CO)[C@@H](O)C[C@@H]1n1cnc2c(=O)[nH]c(N)nc21,activation,[1],-3.34%
same,Potency,[2],inactive
same,Potency,[3],inactive
same,Potency,[4],inactive
same,viability,[8],117%
same,Potency,[9],inactive
same,Potency,[10],18.6 µM (active)
same,Potency,[7],inactive
COc1cc(OC)c2c(=O)[nH]c(-c3cc(C)c(OCCO)c(C)c3)nc2c1,activation,[1],-0.477%
same,Potency,[2],inactive
same,Potency,[3],inactive
same,Potency,[4],inactive
same,Potency,[5],14.8 µM (active)
same,Potency,[6],16.6 µM (active)
same,Potency,[10],16.6 µM (active)
same,Potency,[7],20.9 µM (active)
CN[C@@H](C)C(=O)N[C@H]1CN(C(=O)CC(C)C)CC[C@H]2CC[C@@H](C(=O)NC(c3ccccc3)c3ccccc3)N2C1=O,activation,[1],28.1%
same,Potency,[2],inactive
same,Potency,[3],inactive
same,Potency,[4],inactive
same,Potency,[7],inactive
CNC(=O)c1ccc2c(C(=Nc3cccc(CN(C)C)c3)c3ccccc3)c(O)[nH]c2c1,activation,[1],-0.477%
same,Potency,[2],inactive
same,Potency,[3],inactive
same,Potency,[6],1.66 µM (active)
same,Potency,[9],20.9 µM (active)
same,Potency,[11],inactive
COc1cc(/C=C/C(=O)OC2CC(C)=C(C(=O)O)/C2=C/CO[C@@H]2O[C@H](CO)[C@@H](O)[C@H](O)[C@H]2O)ccc1O (stereo partly specified),activation,[1],-8.93%
same,Potency,[2],inactive
same,Potency,[4],inactive
Cc1cc(N2CCOCC2)ccc1Nc1nc(NC2CCCCC2)c2[nH]cnc2n1,activation,[1],7.16%
same,Potency,[2],inactive
same,Potency,[3],inactive
same,Potency,[4],inactive
same,Potency,[6],1.32 µM (active)
same,Potency,[7],4.17 µM (active)
O=C(Nc1cccnn1)N1CCC(=Cc2cccc(Oc3ccc(C(F)(F)F)cn3)c2)CC1,activation,[1],-1.43%
same,Potency,[2],inactive
same,Potency,[3],inactive
same,Potency,[4],inactive
same,Potency,[11],inactive
same,Potency,[10],18.6 µM (active)
same,Potency,[7],18.6 µM (active)
N#Cc1cnc2cnc(NCc3cccnc3)cc2c1Nc1ccc(F)c(Cl)c1,Potency,[1],2.69 µM (active)
same,Potency,[2],inactive
same,Potency,[4],inactive
O=C1NC(=O)C(c2cnc3ccccn23)=C1c1cn2c3c(cccc13)CN(C(=O)N1CCOCC1)CC2,Potency,[1],23.9 µM (active)
same,Potency,[2],inactive
same,Potency,[12],inactive
same,Potency,[13],12.7 µM (active)
same,Potency,[8],0.118 µM (active)
same,Potency,[5],3.32 µM (active)
same,Potency,[6],0.0934 µM (active)
same,Potency,[9],0.118 µM (active)
same,Potency,[11],1.05 µM (active)
same,Potency,[10],0.525 µM (active)
same,Potency,[7],2.35 µM (active)
COC1CCN(C(=O)c2cc(Cc3n[nH]c(=O)c4ccccc34)ccc2F)CC1,activation,[1],4.47%
same,Potency,[2],inactive
same,Potency,[3],inactive
same,Potency,[4],inactive
same,Potency,[6],16.6 µM (active)
same,Potency,[10],18.6 µM (active)
N#Cc1c(O)c2c(-c3ccc(-c4ccccc4O)cc3)csc2[nH]c1=O,activation,[1],4.35% and -11.5%
same,Potency,[2],17.8 µM (active)
same,Potency,[12],12.7 µM (active)
same,Potency,[4],inactive
same,viability,[8],120%
same,Potency,[5],inactive
same,Potency,[6],inactive
same,Potency,[9],inactive
same,Potency,[11],inactive
same,Potency,[10],inactive
same,Potency,[7],inactive
c1cc(OCCN2CCCCC2)cc(-c2n[nH]c3ccc(-c4ncn[nH]4)cc23)c1,activation,[1],5.89% and 12.9%
same,Potency,[2],inactive
same,Potency,[3],inactive
same,Potency,[4],inactive
same,Potency,[6],1.86 µM (active)
same,Potency,[9],14.8 µM (active)
same,Potency,[11],13.2 µM (active)
CCN(CC)Cc1ccc2cc(COC(=O)Nc3ccc(C(=O)NO)cc3)ccc2c1,Potency,[1],30.1 µM (active) and 27.3 µM (active)
same,Potency,[2],inactive
same,Potency,[3],inactive
same,Potency,[8],0.662 µM (active)
same,Potency,[5],0.662 µM (active)
same,Potency,[6],0.372 µM (active)
same,Potency,[9],0.934 µM (active)
same,Potency,[11],0.525 µM (active)
O=C(Nc1cccnc1)N1CCC(Cc2cccc(Oc3ccc(C(F)(F)F)cn3)c2)CC1,activation,[1],-5.98% and -11%
same,Potency,[2],inactive
same,Potency,[3],inactive
same,Potency,[4],inactive
same,Potency,[6],5.9 µM (active)
same,Potency,[10],20.9 µM (active)
CC1(C)CC[C@]2(C(=O)O[C@@H]3O[C@H](CO)[C@@H](O)[C@H](O)[C@H]3O)CC[C@]3(C)C(=CCC4[C@@]5(C)C[C@@H](O)[C@H](O)[C@@](C)(CO)C5CC[C@]43C)C2[C@@H]1O (stereo partly specified),activation,[1],8.93%
same,Potency,[2],inactive
same,Potency,[12],inactive
same,Potency,[4],inactive
CC(C)n1cnc2c(NCCc3ccc(O)cc3)nc(-c3csc4ccccc34)nc21,activation,[1],28% and 17.7%
same,Potency,[2],inactive
same,Potency,[3],inactive
same,Potency,[4],inactive
same,Potency,[10],20.9 µM (active)
same,Potency,[7],20.9 µM (active)
Cc1ccc(CNc2ncnc3ccc(-c4ccc(CO)o4)cc23)o1,activation,[1],-4.46%
same,Potency,[2],inactive
same,Potency,[12],inactive
same,Potency,[4],inactive
same,Potency,[13],4 µM (active)
COC(=O)Cc1cc2c(c([N+](=O)[O-])c1)N(C(=O)CC[C@H](N)C(=O)O)CC2,activation,[1],-7.67%
same,Potency,[2],inactive
same,Potency,[12],inactive
same,Potency,[4],inactive
